Data on 39 molecules can be found in ChEMBL document CHEMBL4513146, “CO-ADD screening of Karazin Kharkiv National University (Ukraine) compounds”.

SMILES strings stand for the structures. Potency and affinity values are given separately.

The test system of this experiment is Cryptococcus neoformans. As to conditions: Concentration 32 ug.mL-1; ASSAY_TEST Inhibition of Fungal Growth; detection method Resazurin; Absorption (OD600-OD570); plate type 384well; NBS; CORNING #3640.
In the case of `COc1ccc(C)cc1NC(=O)Cn1nc2c3cc(-c4ccc(C)c(C)c4)nn3ccn2c1=O`, the Inhibition (as a rule, the relative decrease from the control value, in per cent) was -9.82%.
Under `Cc1c(Cl)cccc1NC(=O)Cn1nc2c(SCc3ccccc3)nccn2c1=O` stands -7.14%.
Under `Cc1ccc(Sc2ccc3nn(CC(=O)Nc4cccc(Cl)c4)c(=O)n3n2)cc1` stands -8.64%; under `CC(C)c1nnc2c(=O)n(CC(=O)Nc3cccc(C#N)c3)c3ccccc3n12`, -33.67%; under `COc1cccc(Sc2nc3ccccc3n3c(=O)n(CC(=O)Nc4ccc(Cl)cc4)nc23)c1`, -25.56%.
In the case of `CCOc1ccc(NC(=O)Cn2nc3c(Sc4cccc(F)c4)nccn3c2=O)cc1`, the Inhibition is given as -4.31%.
Under `Cc1cccc(NC(=O)Cn2nc3ccc(SC(C)(C)C)nn3c2=O)c1` stands -8.45%; under `Cc1ccccc1NC(=O)Cn1nc2ccc(SC3CCCCC3)nn2c1=O`, -16.32%; under `CCc1cccc(NC(=O)Cn2nc3nc(N4CCCCCC4)ccn3c2=O)c1`, -9.37%.
Under `Cc1cccc(C)c1NC(=O)Cn1c(=O)c2nnc(C(C)C)n2c2ccccc21` stands -19.69%.
The same measure for `CCc1nnc2c(S(=O)(=O)N(Cc3cccc(C)c3)c3ccc(Cl)cc3)cccn12`: -3.81%.
As for `Cc1cc(C)c(NC(=O)Cn2nc3ccc(-c4ccc(C)c(C)c4)nn3c2=O)c(C)c1`, the Inhibition was -13.99%.
On to `CC(C)c1nnc2c(SCC(=O)Nc3ccccc3Br)nc3ccccc3n12`, for which the Inhibition is -6.3%.
Under `O=C(Cn1nc2c(Oc3ccccc3)nccn2c1=O)Nc1ccccc1Cl` stands -12.94%.
The same measure for `CC(C)Cn1c(=O)c2sccc2n2c(=O)n(CC(=O)N3CCC(Cc4ccccc4)CC3)nc12`: -94.76%; for `COc1ccc(NC(=O)c2ccc3nn(CC(=O)Nc4ccc(C)c(F)c4)c(=O)n3c2)cc1`: -14.12%; for `Cc1cccc(Oc2nccn3c(=O)n(CC(=O)N4CCN(c5ccccc5F)CC4)nc23)c1C`: -17.84%.
Under `O=S(=O)(c1ccc2nncn2c1)N(Cc1cc(F)cc(F)c1)c1ccc2c(c1)OCO2` stands -7.84%; under `COc1cccc(-n2ccn3c(SCC(=O)N4CCN(c5ccc(F)cc5)CC4)nnc3c2=O)c1`, -10.47%; under `COc1ccc(-c2cc3c4nn(CC(=O)Nc5ccc(C)c(C)c5)c(=O)n4ccn3n2)cc1`, -15.38%.
For the molecule `CCOc1ccc(NC(=O)Cn2nc3c(SCc4ccc(Cl)cc4)nccn3c2=O)cc1`, the Inhibition is listed as -25.81%.
Under `COc1ccc(C(=O)CSc2nnc3c(=O)n(-c4ccc(Br)cc4)ccn23)cc1` stands -7.3%; under `Cc1cc2nn(CC(=O)Nc3ccc(F)cc3C)c(=O)n2c(Nc2ccc(F)cc2)n1`, -2.95%; under `Cc1nnc2ccc(S(=O)(=O)N(Cc3cccc(F)c3)c3ccc(F)c(F)c3)cn12`, -11.8%.
Under `COC(=O)c1ccccc1NC(=O)Cn1nc2c(Oc3ccc(C)cc3)nccn2c1=O` stands -10.13%.
The same measure for `COC(=O)c1cccc(NC(=O)Cn2nc3ccc(-c4ccc(C)c(C)c4)nn3c2=O)c1`: -13.54%.
On to `COc1ccccc1Cn1c(=O)c2sccc2n2c(=O)n(Cc3ccccc3)nc12`, for which the Inhibition is given as -28.67%.
With `COc1cccc(-n2ccn3c(SCC#N)nnc3c2=O)c1`, the Inhibition is -7.4%.
For the molecule `Cc1nnc2c(SCC(=O)Nc3ccc(F)cc3F)nc3ccccc3n12`, the Inhibition is -22.98%.
For the molecule `COc1ccc(NC(=O)Cn2nc3c(Oc4ccccc4)nccn3c2=O)cc1OC`, the Inhibition is listed as -7.08%.
Under `CCOc1ccc(-n2ccn3c(SCC(=O)Nc4ccc(C)c(C)c4)nnc3c2=O)cc1` stands -12.45%; under `COc1ccc(-c2cc3c4nnc(SCC(=O)Nc5ccc(C#N)cc5)n4ccn3n2)cc1`, -17.71%.
The same measure for `Cc1cc(F)ccc1NC(=O)Cn1nc2c(SCc3ccc(Cl)cc3)nccn2c1=O`: -20.69%.
The same measure for `Cc1ccc(-c2cc3c4nn(CC(=O)N5CCN(c6ccc(F)cc6)CC5)c(=O)n4ccn3n2)cc1C`: -26.79%; for `COc1ccc(-c2cc3c4nnc(CCC(=O)NCc5ccc(OC)c(OC)c5)n4ccn3n2)cc1`: -11.61%.
Regarding `CC(C)(C)NC(=O)Cn1nc2n(Cc3ccco3)c(=O)c3sccc3n2c1=O`, the Inhibition is listed as -14.16%.
The same measure for `Cc1ccc(C)c(Cn2nc3ccc(-c4ccc(C)c(C)c4)nn3c2=O)c1`: -14.79%; for `O=c1n(Cc2cc(F)cc(F)c2)nc2ccc(-c3ccccc3)nn12`: -16.53%.
The same measure for `Cc1nnc2ccc(S(=O)(=O)N(Cc3ccccc3)c3ccc(Cl)cc3)cn12`: -6.05%.
